These results are taken from PubChem BioAssay (EPA / NIEHS).

Results filed as inconclusive are left out. Calls of active or inactive are those of the source. The calls were made as follows, unless noted: active = hit-call score of the fitted dose curve at least 0.9, where 1 is the maximum; inconclusive = response in the unintended direction; inactive = score below 0.9.

The target of assay [1] is PGR (gene 5241) (UniProt P06401). Kind of assay: TOX21_PR_BLA_Followup_Antagonist_ratio: Tox21 HEK293 Progesterone Receptor (PR) Antagonism Beta-lactamase Follow-Up Assay, Ratio (AID 2283934). An outline of the steps: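 PR-UAS-bla HEK293T cells, 3,000/well in 2% charcoal-stripped FBS, given compound plus 1nM R5020 agonist for 16 hr at 37C. Beta-lactamase FRET substrate 2 hours, ratio cleaved/uncleaved fluorescence; viability by CellTiter-Glo in same wells.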

Assay [2] is described as follows: TOX21_PR_BLA_Followup_Agonist_viability: Viability Assessment in the Tox21 HEK293 Progesterone Receptor (PR) Agonism Beta-lactamase Follow-Up Assay (AID 2283935).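 Also: signal loss means lower viability so actives are cytotoxic.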 The gist of the method: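 PR-UAS-bla HEK293T cells in 2% charcoal-stripped FBS medium, plated 6 hr before compound addition, exposed 16 hr at 37C. Viability read by CellTiter-Glo ATP luminescence after 30 min at room temperature, in the same wells as the beta-lactamase readout.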

Assay [3] is described as follows: TOX21_PR_BLA_Followup_Antagonist_viability: Viability Assessment in the Tox21 HEK293 Progesterone Receptor (PR) Antagonism Beta-lactamase Follow-Up Assay (AID 2283936).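 Also: hits lower the luminescence signal meaning cytotoxicity.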 An outline of the steps: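 PR-UAS-bla HEK293T cells (3,000/well, 2% charcoal-stripped FBS) given compound plus R5020 agonist, 16 h at 37C. CellTiter-Glo added after bla read, 30 min at room temperature; luminescence loss indicates cytotoxicity.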

The target in assay [4] is PGR (gene 5241) (UniProt P06401). The experiment in a line: TOX21_PR_LUC_Followup_Agonist: Tox21 HEK293 Progesterone Receptor (PR) Agonism Luciferase Follow-Up Assay (AID 2283937; active = hit-call score of the fitted dose curve at least 0.9, where 1 is the maximum; inactive = score below 0.9). The gist of the method: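 HEK293-PR-A-luc cells, conditioned 5 days in 10% charcoal-stripped FBS medium, seeded 3,000/well for 5 h, then compound-treated 16 h at 37C. ONE-Glo luminescence read after 30 min at room temperature; gain of signal versus DMSO.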

A short description of assay [5]: TOX21_PR_LUC_Followup_Antagonist_viability: Viability Assessment in the Tox21 HEK293 Progesterone Receptor (PR) Antagonism Luciferase Follow-Up Assay (AID 2283940). An outline of the steps:
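HEK293-PR-A-luc cells kept in charcoal-stripped FBS medium were plated 5 h before compound addition, then exposed 16 h at 37C; viability read as cellular ATP by luciferase luminescence, loss of signal indicating cytotoxicity.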

A short description of assay [6]: TOX21_PR_LUC_Followup_Agonist_viability: Viability Assessment in the Tox21 HEK293 Progesterone Receptor (PR) Agonism Luciferase Follow-Up Assay (AID 2283941).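 Also: loss of signal means cytotoxicity so actives lower viability.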 The gist of the method:
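HEK293-PR-A-luc cells, kept in 10% charcoal-stripped FBS medium, were treated with compounds for 16 h at 37C. Viability read as cellular ATP by luciferase-coupled luminescence; loss of signal indicates cytotoxicity.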

Assay [7] has as its target T1, Thyroid hormone receptor alpha (Rattus norvegicus) + Thyroid hormone receptor beta (Rattus norvegicus) (UniProt P18113+P63059). The experiment in a line: TOX21_TR_LUC_GH3_Agonist_Followup: Tox21 GH3 Thyroid Hormone Receptor Agonism Luciferase Follow-Up Assay (AID 2283939). An outline of the steps: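 Rat GH3 cells (1,500/well) in serum-free assay medium, treated with 15-point series, 92 uM to 5 nM final, for 24 h at 37C. Luciferase via ONE-Glo luminescence; gain of signal fitted against DMSO, T3 positive control.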

The target of assay [8] is THRA (gene 7067) (UniProt P10827). Kind of assay: TOX21_TRA_COA_Agonist_Followup_ratio: Tox21 Thyroid Hormone Receptor alpha Agonism through Coactivator Recruitment Follow-Up Assay, Ratio (AID 2283948; active = hit-call score of the fitted dose curve at least 0.9, where 1 is the maximum; inactive = score below 0.9). An outline of the steps:
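Cell-free TR-FRET: GST-tagged TRα LBD (2.5 nM) with 0.10% BSA and compound, then fluorescein-SRC-2 peptide (200 nM) and Tb-anti-GST antibody (2 nM). Readout 520:495 nm ratio (ex 340 nm), normalized to DMSO (0%) and T3 (100%).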

The target of assay [9] is THRB (gene 7068) (UniProt P10828). Kind of assay: TOX21_TRB_BLA_Agonist_Followup_ratio: Tox21 Thyroid Hormone Receptor beta Agonism Beta-lactamase (BLA) Follow-Up Assay, Ratio (AID 2283954). The gist of the method: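 Human TRβ LBD–GAL4 DBD fusion in GeneBLAzer UAS-bla HEK293T cells; 11 concentrations in triplicate, 18 h at 37°C/5% CO2, T3 as agonist control. CCF4-AM substrate 2 h at room temperature; 460:530 nm ratio fitted for gain of signal versus DMSO.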

For assay [10] the target is unchanged. The experiment in a line: TOX21_TRB_COA_Agonist_Followup_ratio: Tox21 Thyroid Hormone Receptor beta Agonism through Coactivator Recruitment Follow-Up Assay, Ratio (AID 2283963; active = hit-call score of the fitted dose curve at least 0.9, where 1 is the maximum; inactive = score below 0.9). An outline of the steps: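 Cell-free TR-FRET coactivator recruitment: GST-tagged TRβ LBD (5.0 nM) with 0.10% BSA incubated with compound, then fluorescein-SRC-2 peptide (200 nM) and Tb-anti-GST antibody (2 nM) added. 520:495 nm ratio normalized to DMSO (0%) and T3 (100%).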

The target in assay [11] is Retinoic acid receptor RXR-alpha (Homo sapiens) (UniProt P19793). The experiment in a line: TOX21_TR_RXR_BLA_Agonist_Followup_ratio: Tox21 Thyroid Hormone Receptor beta Retinoid X Receptor alpha (RXRa) Agonism Beta-lactamase (BLA) Follow-Up Assay, Ratio (AID 2283968). An outline of the steps: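 RXRa-UAS-bla HEK293T cells, 5 h attachment at 37C/5% CO2, then 11 concentrations in triplicate for 16 h; 9-cis retinoic acid positive control. FRET-B/GCCF4-AM substrate 2 h at room temperature; 460:530 nm ratio, fitted for gain versus DMSO.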

Assay [12] in a line: TOX21_TR_RXR_BLA_Agonist_Followup_viability: Viability Assessment in the Tox21 Thyroid Hormone Receptor beta Retinoid X Receptor alpha (RXRa) Agonism Beta-lactamase (BLA) Follow-Up Assay (AID 2283970). The gist of the method:
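RXRa-UAS-bla HEK293T cells, 2,500/well in phenol red-free DMEM with 2% charcoal-stripped FBS, dosed for 16 h at 37C. Viability measured by CellTiter-Glo ATP luminescence; fitted bidirectionally against DMSO baseline, loss of signal indicating cytotoxicity.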

The target of assay [13] is T1, Thyroid hormone receptor alpha (Rattus norvegicus) + Thyroid hormone receptor beta (Rattus norvegicus). Kind of assay: TOX21_TR_LUC_GH3_Antagonist_Followup: Tox21 GH3 Thyroid Hormone Receptor Antagonism Luciferase Follow-Up Assay (AID 2283942). An outline of the steps:
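Confirmatory qHTS, antagonist mode: T3 (1.0 nM final) + test cpd, 15 conc, 92 uM–5nM final, GH3 rat pituitary line, 24 h, 37C. Luc reporter, RLU vs DMSO.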

Assay [14] addresses THRB (gene 7068) (UniProt P10828). The experiment in a line: TOX21_TRB_BLA_Antagonist_Followup_ratio: Tox21 Thyroid Hormone Receptor beta Antagonism Beta-lactamase (BLA) Follow-Up Assay, Ratio (AID 2283958). The gist of the method: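 HEK293T cells with a GAL4-TRb LBD fusion and UAS-bla reporter, 3,000 cells/well in phenol red-free DMEM with 2% charcoal-stripped FBS. Exposed 18 h at 37C to 11 concentrations in triplicate; CCF4 460:530 nm ratio after 2 h, DMSO-referenced.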

Assay [15] shares this target. The experiment in a line: TOX21_TRB_COA_Antagonist_Followup_ratio: Tox21 Thyroid Hormone Receptor beta Antagonism through Coactivator Recruitment Follow-Up Assay, Ratio (AID 2283967). The gist of the method:
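Test compound was incubated with 5.0 nM GST-TRβ LBD in 0.10% BSA. Then 200 nM fluorescein-SRC-2 peptide and 2 nM terbium anti-GST antibody were added. TR-FRET (520:495 nm) was measured and normalized to DMSO and T3 controls.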

Assay [16] addresses Retinoic acid receptor RXR-alpha (Homo sapiens) (UniProt P19793). Kind of assay: TOX21_TR_RXR_BLA_Antagonist_Followup_ratio: Tox21 Thyroid Hormone Receptor beta Retinoid X Receptor alpha (RXRa) Antagonism Beta-lactamase (BLA) Follow-Up Assay, Ratio (AID 2283972). The gist of the method:
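RXRa-UAS-bla HEK293T cells, 2,500/well in phenol red-free DMEM with 2% charcoal-stripped FBS, 5 h attachment, then compounds (11 concentrations, triplicate) for 16 h at 37C; FRET-B/GCCF4-AM substrate 2 h RT; 460:530 nm ratio, loss of signal vs DMSO.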

Assay [17] can be described thus: TOX21_TR_RXR_BLA_Antagonist_Followup_viability: Viability Assessment in the Tox21 Thyroid Hormone Receptor beta Retinoid X Receptor alpha (RXRa) Antagonism Beta-lactamase (BLA) Follow-Up Assay (AID 2283979). An outline of the steps:
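Follow-up compounds (11 concentrations, triplicate) were incubated 16 h at 37C/5% CO2 with HEK293T RXRa-bla cells seeded at 2,500/well in charcoal-stripped-serum medium. ATP content by CellTiter-Glo luminescence gave viability; curves fitted in both directions against DMSO.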

The target in assay [18] is PGR (gene 5241) (UniProt P06401). The experiment in a line: TOX21_PR_LUC_Followup_Antagonist: Tox21 HEK293 Progesterone Receptor (PR) Antagonism Luciferase Follow-Up Assay (AID 2283938).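 Also: curve fitted upward as signal gain over DMSO baseline despite antagonist label.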 The gist of the method: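 HEK293-PR-A-luc cells, 3,000/well, preincubated 5 h at 37C before compound addition in DMSO; 16 h compound exposure at 37C. ONE-Glo luciferase luminescence read after 30 min at room temperature, fitted relative to DMSO baseline.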

The nature of assay [19]: TOX21_TRB_BLA_Antagonist_Followup_viability: Viability Assessment in the Tox21 Thyroid Hormone Receptor beta Antagonism Beta-lactamase (BLA) Follow-Up Assay (AID 2283961). An outline of the steps:
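HEK293T cells with GAL4-human TRβ LBD and UAS-bla reporter, 3,000 cells/well in 2% charcoal-stripped FBS medium; 11-point concentrations in triplicate, 18 h at 37C. Viability from ATP by CellTiter-Glo luminescence, 30 min RT, same plates.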

Sequence of PGR (gene 5241) (P06401 whole entry, looked up): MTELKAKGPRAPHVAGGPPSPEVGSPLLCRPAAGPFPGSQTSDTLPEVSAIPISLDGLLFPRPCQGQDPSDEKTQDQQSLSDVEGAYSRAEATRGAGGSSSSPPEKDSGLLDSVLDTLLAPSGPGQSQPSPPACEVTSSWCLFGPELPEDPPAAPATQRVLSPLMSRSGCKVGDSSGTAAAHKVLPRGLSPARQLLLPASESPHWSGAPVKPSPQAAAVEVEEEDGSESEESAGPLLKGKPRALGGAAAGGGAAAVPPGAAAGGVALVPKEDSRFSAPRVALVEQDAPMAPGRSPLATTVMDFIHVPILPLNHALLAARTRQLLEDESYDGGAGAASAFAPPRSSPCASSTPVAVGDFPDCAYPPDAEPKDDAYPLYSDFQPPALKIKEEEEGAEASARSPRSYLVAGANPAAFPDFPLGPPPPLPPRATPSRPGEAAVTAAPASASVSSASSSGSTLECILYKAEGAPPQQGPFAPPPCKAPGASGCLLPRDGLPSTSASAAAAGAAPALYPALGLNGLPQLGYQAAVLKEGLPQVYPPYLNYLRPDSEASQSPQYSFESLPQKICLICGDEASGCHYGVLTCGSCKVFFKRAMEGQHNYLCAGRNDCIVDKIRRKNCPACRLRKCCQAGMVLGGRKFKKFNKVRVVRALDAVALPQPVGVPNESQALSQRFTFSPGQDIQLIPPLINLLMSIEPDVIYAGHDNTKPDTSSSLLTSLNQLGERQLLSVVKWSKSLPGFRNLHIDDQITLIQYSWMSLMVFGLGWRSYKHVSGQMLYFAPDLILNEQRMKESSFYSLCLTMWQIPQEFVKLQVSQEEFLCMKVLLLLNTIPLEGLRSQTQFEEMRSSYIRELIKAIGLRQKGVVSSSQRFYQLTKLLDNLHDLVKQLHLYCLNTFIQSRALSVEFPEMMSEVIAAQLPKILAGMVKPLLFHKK
Sequence of THRB (gene 7068) (P10828 whole entry, looked up, the tested form may be a part): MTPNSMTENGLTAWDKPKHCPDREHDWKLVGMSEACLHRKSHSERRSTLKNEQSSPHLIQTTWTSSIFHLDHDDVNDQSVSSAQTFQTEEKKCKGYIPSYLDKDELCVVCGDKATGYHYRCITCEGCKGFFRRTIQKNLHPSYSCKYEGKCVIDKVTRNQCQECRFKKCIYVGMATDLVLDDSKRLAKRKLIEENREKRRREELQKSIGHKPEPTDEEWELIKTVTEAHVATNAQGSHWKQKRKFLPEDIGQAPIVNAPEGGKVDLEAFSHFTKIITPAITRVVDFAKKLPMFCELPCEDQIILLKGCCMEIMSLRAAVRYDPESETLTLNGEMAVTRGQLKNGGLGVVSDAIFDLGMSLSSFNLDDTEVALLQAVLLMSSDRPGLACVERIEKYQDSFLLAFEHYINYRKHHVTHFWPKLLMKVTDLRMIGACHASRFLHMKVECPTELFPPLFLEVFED
Sequence of Retinoic acid receptor RXR-alpha (Homo sapiens) (P19793 whole entry, looked up): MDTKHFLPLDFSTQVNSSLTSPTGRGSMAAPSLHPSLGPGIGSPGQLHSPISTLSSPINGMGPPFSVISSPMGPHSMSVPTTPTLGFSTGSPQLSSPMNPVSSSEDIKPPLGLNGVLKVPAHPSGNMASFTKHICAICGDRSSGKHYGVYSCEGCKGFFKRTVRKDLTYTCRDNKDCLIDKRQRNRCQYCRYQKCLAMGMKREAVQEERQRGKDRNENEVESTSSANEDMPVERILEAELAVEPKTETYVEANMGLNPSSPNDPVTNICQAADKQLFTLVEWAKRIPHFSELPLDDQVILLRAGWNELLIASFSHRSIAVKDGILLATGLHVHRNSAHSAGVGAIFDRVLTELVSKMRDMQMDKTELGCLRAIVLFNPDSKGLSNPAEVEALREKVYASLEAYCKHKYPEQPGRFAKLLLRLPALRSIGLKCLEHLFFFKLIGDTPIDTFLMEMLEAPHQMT
T1 sequence (P63059 whole entry, looked up): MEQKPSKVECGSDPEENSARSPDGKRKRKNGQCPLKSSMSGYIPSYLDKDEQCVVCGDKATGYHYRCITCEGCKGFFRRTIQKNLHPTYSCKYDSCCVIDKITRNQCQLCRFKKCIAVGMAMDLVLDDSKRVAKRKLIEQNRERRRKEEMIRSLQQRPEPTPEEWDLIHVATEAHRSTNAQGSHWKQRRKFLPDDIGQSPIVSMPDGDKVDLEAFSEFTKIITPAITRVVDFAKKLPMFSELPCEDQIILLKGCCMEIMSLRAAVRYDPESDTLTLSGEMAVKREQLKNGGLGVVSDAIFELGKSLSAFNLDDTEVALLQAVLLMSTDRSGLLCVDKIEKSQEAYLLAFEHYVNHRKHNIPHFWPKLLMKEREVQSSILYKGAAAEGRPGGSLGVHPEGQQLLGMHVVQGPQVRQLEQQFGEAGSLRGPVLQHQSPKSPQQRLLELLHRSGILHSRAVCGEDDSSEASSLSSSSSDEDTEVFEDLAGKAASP
T1 sequence (P18113 whole entry, looked up): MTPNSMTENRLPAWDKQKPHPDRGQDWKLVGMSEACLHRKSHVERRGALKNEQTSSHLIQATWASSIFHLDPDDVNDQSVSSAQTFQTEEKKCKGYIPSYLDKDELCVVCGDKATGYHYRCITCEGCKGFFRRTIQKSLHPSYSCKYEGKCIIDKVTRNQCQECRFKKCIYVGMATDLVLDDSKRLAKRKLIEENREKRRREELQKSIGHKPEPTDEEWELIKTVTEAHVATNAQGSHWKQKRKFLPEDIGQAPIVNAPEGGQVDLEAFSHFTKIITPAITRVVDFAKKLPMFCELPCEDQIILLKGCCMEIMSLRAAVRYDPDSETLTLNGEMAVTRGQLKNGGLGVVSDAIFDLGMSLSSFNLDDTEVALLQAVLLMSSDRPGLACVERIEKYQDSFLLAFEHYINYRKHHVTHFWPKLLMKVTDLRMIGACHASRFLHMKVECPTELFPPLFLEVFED
Sequence of THRA (gene 7067) (P10827 whole entry, looked up, the tested form may be a part): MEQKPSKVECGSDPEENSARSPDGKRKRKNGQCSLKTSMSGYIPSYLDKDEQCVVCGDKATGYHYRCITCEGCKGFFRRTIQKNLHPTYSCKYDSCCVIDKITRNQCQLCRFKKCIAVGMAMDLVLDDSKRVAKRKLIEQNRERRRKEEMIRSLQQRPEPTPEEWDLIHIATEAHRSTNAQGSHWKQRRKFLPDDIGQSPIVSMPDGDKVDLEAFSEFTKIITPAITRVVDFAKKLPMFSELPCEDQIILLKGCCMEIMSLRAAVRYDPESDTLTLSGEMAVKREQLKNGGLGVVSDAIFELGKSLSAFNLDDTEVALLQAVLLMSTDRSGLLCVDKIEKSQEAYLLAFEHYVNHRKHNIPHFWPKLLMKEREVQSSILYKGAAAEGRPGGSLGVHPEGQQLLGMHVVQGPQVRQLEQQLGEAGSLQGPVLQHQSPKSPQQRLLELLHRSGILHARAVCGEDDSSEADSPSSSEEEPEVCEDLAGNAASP

As a reminder, the AC50 is the concentration giving half of the maximal activity seen. In the case of `C[C@@H]1C[C@H]2[C@@H]3CCC4=CC(=O)C=C[C@]4(C)[C@@]3(F)[C@@H](O)C[C@]2(C)[C@@]1(O)C(=O)COC(=O)c1ccncc1`, the outcome in assay [1], in [2], in [3], in assay [5] and in [6] was inactive. Moreover, the AC50 in assay [4] is 0.51 µM (active).

Take `Nc1ncn([C@H]2C[C@H](O)[C@@H](CO)O2)c(=O)n1`: the outcome in [7], in assay [8], in assay [9], in [10], in assay [11] and in [12] was inactive.

For the compound `CC(=O)O[C@@]12CO[C@@H]1C[C@H](O)[C@@]1(C)C(=O)[C@H](O)C3=C(C)[C@@H](OC(=O)[C@H](O)[C@@H](NC(=O)OC(C)(C)C)c4ccccc4)C[C@@](O)([C@@H](OC(=O)c4ccccc4)[C@H]21)C3(C)C`, the result in [13], in [14], in [15], in assay [16] and in assay [17] was inactive.

In the case of `C/C=C(/C(=C/C)c1ccc(OC(C)=O)cc1)c1ccc(OC(C)=O)cc1`, the values for the AC50 in [1] and in assay [18] were 9.64 µM (active) and 14.7 µM (active), respectively. Further, the compound was classed as inactive in assay [2], in assay [3], in assay [4] and in assay [5].

Consider `O=C(O)c1cccnc1Nc1cccc(C(F)(F)F)c1`, for which the result in assay [13], in [14], in assay [19], in assay [15], in assay [16] and in [17] was inactive.

For the compound `C/C=C1/C(=O)C[C@H]2[C@@H]3CCC4=CC(=O)CC[C@]4(C)[C@H]3CC[C@]12C`, the outcome in assay [1], in assay [2], in assay [3], in [18], in assay [5] and in assay [6] was inactive. Also, the result in assay [13], in assay [14], in assay [19], in [15] and in assay [17] was inactive.
